Measured values reported in PubChem BioAssay (NCI).
About 83,000 compounds went through this panel and 20% of them were active in at least one assay; those are over-represented in the sample as a whole.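 Interpretation: 100, growth as untreated; towards 0, rising growth inhibition; 0, no net growth; 0 to -100, cell death. Compounds scoring below 10 were considered active.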 Unmarked numbers belong to inactive results. Calls of active or inactive are those of the source.

system: HOP-92 NSCLC; test: NCI-60 one-dose screen, 48 h (100 = growth as untreated, 0 = no growth, -100 = all killed); settings: 10 µM unless noted

SMILES | growth
COc1cccc2cc(-c3nc(C4CCC(C(=O)O)CC4)n4ncnc(N)c34)[nH]c12 (centres undefined) | -14.5% (active)
CNC(=O)c1cc(Oc2ccc3nc(NC(=O)Nc4ccc(Cl)c(C(F)(F)F)c4)sc3c2)ccn1 | -27.6% (active)
C[C@@H](Oc1cc(-n2cnc3ccc(CN4CCN(C)CC4)cc32)sc1C(N)=O)c1ccccc1C(F)(F)F | 21.7%
Oc1ccc(C(c2ccc(O)cc2)C(Cl)(Cl)Cl)cc1 | 56.1%
C[C@H](NC(=O)c1c(N)nn2cccnc12)c1cc2cccc(C#Cc3cnn(C)c3)c2c(=O)n1-c1ccccc1 | 9.5% (active)
COc1cc(CCc2cc(NC(=O)c3ccc(N4C[C@@H](C)N[C@@H](C)C4)cc3)n[nH]2)cc(OC)c1 | 54.4%
CNC(=O)CN1CCC(Oc2cc3c(Nc4cccc(Cl)c4F)ncnc3cc2OC)CC1 | 25.1%
Cc1oc2c(C(=O)N/N=C\c3ccc(O)cc3O)c[nH]c2c1C | 13.4%
CCCCCc1ccc(C)cc1OC(=O)CCl | 73.6%
COc1cc2ncnc(Oc3cccc(NC(=O)Nc4cc(C(C)(C)C(F)(F)F)on4)c3)c2cc1OC | -3.15% (active)
COc1cc(Nc2ncc3c(n2)-c2ccc(Cl)cc2C(c2c(F)cccc2OC)=NC3)ccc1C(=O)O | 115%
CC[C@H](Nc1ncnc2nc[nH]c12)c1nc2cccc(F)c2c(=O)n1-c1ccccc1 | 49.2%
CN1CCN(CCOc2cc(OC3CCOCC3)c3c(Nc4c(Cl)ccc5c4OCO5)ncnc3c2)CC1 | 35.3%
Nc1nc(Nc2ccccc2)c(C=Nc2ccccc2)c(=O)[nH]1 | 66.8%
CNC(=O)c1cc(Oc2cccc3nc(Nc4ccc(Oc5ccccc5)cc4)ccc23)ccn1 | 71.2%
CN1CC[C@@H](c2c(O)cc(O)c3c(=O)cc(-c4ccccc4Cl)oc23)[C@@H]1CO | -2.24% (active)
Cc1[nH]n(C(N)=S)c(=O)c1N=Nc1ccc(S(=O)(=O)Nc2ccncn2)cc1 | 16.4%
COCCN1CCN(Cc2ccc(-c3n[nH]c4c3C(=O)c3c(NC(=O)NN5CCOCC5)cccc3-4)cc2)CC1 | 39.7%
CN(c1ncccc1CNc1nc(Nc2ccc3c(c2)CC(=O)N3)ncc1C(F)(F)F)S(C)(=O)=O | 2.42% (active)
COc1cc(N2CCC(N3CCN(C)CC3)CC2)ccc1Nc1ncnc(Nc2ccccc2S(=O)(=O)C(C)C)n1 | 105%

SMILES | growth
O=C(COc1ccc(/C=C2\Cc3ccc(Cl)cc3C2=O)cc1)Nc1nccs1 | 77.5%
O=C(c1ccc(/C=C/c2n[nH]c3ccccc23)cc1)N1CCNCC1 | -3.02% (active)
O=C(O)C1(Cc2cccc(Nc3nccs3)n2)CCC(Oc2cccc(Cl)c2F)CC1 (centres undefined) | 102%
Cc1cc(O)cc(-c2c(-c3ccnc(-c4cccnc4)c3)cnn2C)c1 | 42.7%
Cc1c(CN2CCN(C(=O)[C@H](C)O)CC2)sc2c(N3CCOCC3)nc(-c3cnc(N)nc3)nc12 | -24.6% (active)
CN1CCN(c2ccc(C(=O)Nc3n[nH]c4ccc(Cc5cc(F)cc(F)c5)cc34)c(NC3CCOCC3)c2)CC1 | -68.6% (active)
C#Cc1cccc(Nc2ncnc3cc(OCCOC)c(OCCOC)cc23)c1 | 72.8%
COc1ccc(Nc2ncccc2NC(=O)c2cn(Cc3cccc(Oc4ccccc4)c3)nn2)cc1 | 99.6%
O=C1NC(=O)[C@@H](c2cn3c4c(cccc24)CCC3)[C@@H]1c1c[nH]c2ccccc12 | 31%
Cc1cc(-c2cc(O)ccc2Cl)cc2nnc(Nc3ccc(OCCN4CCCC4)cc3)nc12 | -69.1% (active)
C=CCN(/C=C1/C(=O)O[C@H](COC)[C@@]2(C)C1=C(O)C(=O)C1=C2[C@H](OC(C)=O)C[C@]2(C)C(=O)CC[C@@H]12)CC=C | -3.58% (active)
CNC(=O)c1nn(C)c2c1C(C)(C)Cc1cnc(Nc3ccc(N4CCN(C)CC4)cc3)nc1-2 | 3.76% (active)
CC(C)Nc1cc(-c2c[nH]c(C(=O)N[C@H](CO)c3cccc(Cl)c3)c2)c(Cl)cn1 | -18.5% (active)
COc1ccc(Cc2cc(-c3ccccc3C)n[nH]c2=O)cc1 | 22.7%
CC(C)[C@@H]1CC[C@@H]2[C@@H]1[C@H](OC(=O)/C=C/c1ccccc1)[C@]1(C(C)C)C[C@@H](OC(=O)CO)[C@@]2(C)O1 | 68.6%
Cc1ncc(-c2ccnc(Nc3ccc(S(C)(=O)=O)cc3)n2)n1C(C)C | -4.8% (active)
C/C=C/C=N/NC(=S)Nc1ccccc1 | 93%
Cc1nn(-c2ccccc2)c2c1N=c1s/c(=C\c3cn(-c4ccccc4)nc3-c3ccc(Cl)cc3)c(=O)n1C(C)N2 (centres undefined) | 66.7%
COc1cc2c(cc1OCCCN1Cc3ccc(OCCCCC(=O)N4CCC(CCN5CCCC5)CC4)cc3C1)N=C(N)C21CCCC1 | 78.7%
